An excerpt weighted towards active compounds, which were near 2.4% of everything screened.
TRHR agonist: qHTS for Small Molecule Agonists and Allosteric Enhancers of Human TRH Receptor: Primary Screen for Agonists. Thyrotropin-releasing hormone receptor (Homo sapiens), P34981. TRHR cells, calcium flux fluo-8, FDSS agonist mode. activation, % at 2 µM. 360,000 compounds, 0.18% hits. AID 493084, 2011; in the data active means activation above about 30%; further: 0% is about no effect
Target sequence (P34981 whole entry, looked up): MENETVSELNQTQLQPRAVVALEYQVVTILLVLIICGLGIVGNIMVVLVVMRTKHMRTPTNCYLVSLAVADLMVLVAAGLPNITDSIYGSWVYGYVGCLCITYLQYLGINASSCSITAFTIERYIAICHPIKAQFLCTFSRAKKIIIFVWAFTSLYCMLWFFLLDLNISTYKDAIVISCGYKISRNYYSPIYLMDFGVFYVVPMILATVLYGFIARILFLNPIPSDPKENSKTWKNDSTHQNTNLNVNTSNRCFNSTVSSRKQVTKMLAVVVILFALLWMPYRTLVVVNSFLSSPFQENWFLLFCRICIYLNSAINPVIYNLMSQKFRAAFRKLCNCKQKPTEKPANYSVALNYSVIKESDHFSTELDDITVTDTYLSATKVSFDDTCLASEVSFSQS
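Fluo-8-loaded TRHR cells; 10 s baseline, compound added, kinetic Ca2+ fluorescence read 1/s, agonist mode.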
GLP1R inv ag: qHTS of GLP-1 Receptor Inverse Agonists (Inhibition Mode) | Glucagon-like peptide 1 receptor (Homo sapiens), P43220 | HEK293 GLP-1R CRE-luciferase, luminescence, 24 h; GLP-1R form is constitutively active | Potency, µM (highest dose often 38.3 µM), for the others: at the top dose activity change, negative = inhibition, usual class: inhibitors | 410,000 compounds, 1.6% hits | AID 624417, 2012; further: potency means the concentration at half of the fitted maximal effect; on the % scale 0 is the no-effect control and ±100 the full control effect; nearly all actives have a fitted effect of over 55% in size
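Readout was luciferase luminescence, measured 12 min after detection reagent at room temperature. Beforehand, GLP-1R reporter HEK293 cells had sat 12 h, then received compounds for 24 hr at 37 deg C.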
HEK293 tox: qHTS of GLP-1 Receptor Inverse Agonists: Cytotox Screen; HEK293 cAMP-luciferase reporter cells, luminescence, 24 h; Potency, µM (titrated, usually from 38.3 µM), inactives show at the highest dose activity change, negative = inhibition, usual class: inhibitors; 410,000 compounds, 0.13% hits; AID 624418, 2012;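 further: loss of luciferase light is scored as toxicity; potency means the concentration at half of the fitted maximal effect; on the % scale 0 is the no-effect control and ±100 the full control effect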
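Cells in DMEM/10% Nu serum/1% pen-strep, 1536-well format. Pre-incubated 12 h, dosed with 23 nL compound, incubated a further 24 h. Luciferase detection, 12 min at room temp, luminescence.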
TRHR PAM: qHTS for Small Molecule Agonists and Allosteric Enhancers of Human TRH Receptor: Primary Screen for Enhancers | TRHR cells, fluo-8 calcium fluorescence, EC20 TRH enhancement | AID 493056, 2011 | 360,000 compounds, 0.66% hits | enhancement, % at 2 µM | Thyrotropin-releasing hormone receptor (Homo sapiens), P34981; in the data active means enhancement above about 30%; further: 0% is about no effect
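Enhancer read-out: after compound pinning and an initial kinetic agonist-mode read, an EC20 of TRH (10 nM final) was injected and fluo-8 calcium signal (Ex 480/Em 530) followed at 1 s/cycle for 100 cycles in TRHR-expressing cells.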
PTHR1 ag: qHTS for PTHR1 Agonists: Primary Screen; Parathyroid hormone/parathyroid hormone-related peptide receptor (Homo sapiens), Q03431; HEK293 GP2 PTHR1 cells, GloSensor cAMP luminescence, 1 h; Potency, µM (series often up to 115 µM), for the others: top-dose activation, actives largely listed as activators; 410,000 compounds, 0.075% hits; AID 743266, 2014; further: potency means the concentration at half of the fitted maximal effect; nearly all actives have a fitted effect of over 55% in size
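HEK-293-derived GP2 cells expressing PTHR1 and a GloSensor cAMP reporter, 3,000/well, plated overnight, given luciferin plus IBMX (each 0.5 mM as added) for 1 h at 37 °C, then compound for 1 h at 37 °C. Luminescence was read after 15 min at room temperature.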
GLP-1R agonist: qHTS of GLP-1 Receptor Agonists. Potency, µM (series often up to 45.6 µM), inactives show at the top dose activation, usual class: activators. AID 624172, 2012. HEK293 GLP-1R CRE-luciferase, luminescence, 4-6 h; cells express a hypersensitive GLP-1R form. 380,000 compounds, 0.007% hits; further: potency means the concentration at half of the fitted maximal effect; % of control where 0% means no effect
Numbers without * were called inactive; i = inactive; ? = inconclusive; · = not tested or not shown; [ ] = remark or other dose. Unless noted, the call rests on the fitted dose curve; in most records, active means well fitted curve in the direction sought with a large enough effect; inconclusive means small, poorly fitted or top-dose-only effect, or another doubt; inactive means no such curve, though single readings can be large; an effect the other way counts as inactive or inconclusive.

SMILES	TRHR agonist	GLP1R inv ag	HEK293 tox	TRHR PAM	PTHR1 ag	GLP-1R agonist
CCOC(=O)c1cc(-c2ccccc2)sc1NC(=O)C(C)C	0	-26%	4%	-6	-44%	7%
CN(C)c1oc(-c2ccccc2[N+](=O)[O-])nc1C#N	-1	?	-5%	-4	i	-1%
CC(C)(C)C1CCC(=NNc2nc3ccccc3[nH]2)CC1 (stereo not given)	1	?	-25%	-5	-13%	10%
Cc1ccc(C)c(S(=O)(=O)NCc2ccc(C(=O)N3CCC(Cc4ccccc4)CC3)cc2)c1	0	10µM*	-28%	-8	i	4%
OC(COc1ccc2cc(Br)ccc2c1)CN1CCCC1 (stereo not given)	0	?	?	0	i	-13%
CC(C)C1N=C(c2ccc3c(c2)OCO3)CC(c2ccccc2O)N1 (stereo not given)	1	11µM*	?	0	-83%	-12%
COc1cccc(NC(=O)N2CCc3nc(NCc4cccc(Oc5ccccc5)c4)ncc3C2)c1	·	10µM*	-22%	·	-87%	-1%
CCOC(=O)N1CCC(NC(=O)c2ccc3c(c2)ncn3C2CCCC2)CC1	0	20%	1%	-7	-1%	10%
COc1ccc(CCNC(=O)CCC(=O)N2CC(C)Oc3ccc(Cl)cc32)cc1OC (stereo not given)	-1	?	?	1	-22%	15%
C=CCC1NS(=O)(=O)OC(COC)C1C (stereo not given)	0	10%	8%	0	-7%	-3%
COc1cccc(NC(=O)C(Sc2nnc(Nc3ccccc3C)s2)c2ccccc2)c1 (stereo not given)	2	10µM*	?	0	i	-10%
CC(O)CNc1nc2sc3c(c2c(=O)n1CCc1ccccc1)CCCCC3 (stereo not given)	1	4.5µM*	?	5	-47%	20%
COc1ccc(-c2nc3sc(CCNC(=O)C(=O)Nc4cc(C)cc(C)c4)c(C)n3n2)cc1	1	14%	-13%	1	-16%	·
COc1ccc(NC(=O)C(c2ccc(Cl)cc2)C(C)C)cn1 (stereo not given)	6	7.9µM*	15%	2	-28%	0%
c1ccc2c(-c3cnc4cccnn34)cncc2c1	·	1%	-2%	·	i	7%
CCOc1ccc(C(=O)Nc2nnc(SCC(=O)NCC3CCCO3)s2)cc1 (stereo not given)	0	2µM*	13%	-3	-17%	-5%
Cc1ccc(NC(=O)COc2ccccc2)cc1S(=O)(=O)N1CCCCCC1	1	?	4%	-16	-41%	5%
O=C(Nc1ccccc1Cc1ccccc1)c1oc2ccccc2c1COc1ccccc1	2	4.5µM*	78%	1	-29%	-5%
CC1=C(C(=O)OC2CCCC2)C(c2coc3ccccc3c2=O)C2=C(CC(C)(C)CC2=O)N1 (stereo not given)	0	2.5µM*	-8%	-11	-52%	15%
COc1ccc(OC(=O)COc2ccc(Cl)cc2)cc1	1	10%	-9%	39*	-23%	-12%
CN(C1=NC(=O)C(CC(=O)O)S1)c1ccc(O)cc1 (stereo not given)	1	2%	18%	-2	-6%	0%
CCOC(=O)c1nnn(-c2nonc2N)c1COc1cc(C)c(Cl)c(C)c1	0	8.9µM*	-11%	6	i	0%

Screening results deposited in PubChem BioAssay by National Center for Advancing Translational Sciences (NCATS).
